In PubChem BioAssay AID624126 (The Scripps Research Institute Molecular Screening Center, 2012) one finds activation data, which are given here for 56 compounds.

Molecules are shown by their SMILES. In all, about 360,000 compounds went through this assay and about 1,400 (0.39%) were called active.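 Rule for the calls: active = activation above its plate's cutoff, the mean activation of sample wells plus 3 SD; inactive = the rest.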 Shown is part of a subset that was picked to be rich in actives.

Chain of Muscarinic acetylcholine receptor M4 (Homo sapiens) (P08173 whole entry, looked up): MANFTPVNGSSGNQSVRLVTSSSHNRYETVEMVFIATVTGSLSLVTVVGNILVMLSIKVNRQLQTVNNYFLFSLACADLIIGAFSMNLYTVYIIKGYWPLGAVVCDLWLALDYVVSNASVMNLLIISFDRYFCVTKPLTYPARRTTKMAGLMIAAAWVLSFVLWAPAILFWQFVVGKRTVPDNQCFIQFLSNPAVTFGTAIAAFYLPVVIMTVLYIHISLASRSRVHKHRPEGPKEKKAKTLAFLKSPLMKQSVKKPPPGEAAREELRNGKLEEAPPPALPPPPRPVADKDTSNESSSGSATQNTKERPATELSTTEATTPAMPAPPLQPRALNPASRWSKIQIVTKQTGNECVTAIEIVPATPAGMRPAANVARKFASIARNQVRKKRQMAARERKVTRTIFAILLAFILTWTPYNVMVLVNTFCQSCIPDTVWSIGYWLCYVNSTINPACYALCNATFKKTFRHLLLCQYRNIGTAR

This experiment addresses Muscarinic acetylcholine receptor M4 (Homo sapiens) (UniProt P08173). In words: human M4 muscarinic receptor positive allosteric modulators, primary screen, CHO-K1 cells, Fluo-8 calcium fluorescence (AID 624126). The note with it: CHO-K1 hM4/Gqi5, Fluo-8 calcium fluorescence, ACh EC20; at 3 µM; active compounds read high; 0% = ACh EC20, 100% = maximal ACh.
Turning to `Cc1nc2sc(C(=O)c3ccccc3)c(N)c2c2c1CCCC2`, the activation was 63% (active).

Consider `Cc1ccc(C(C(=O)NCc2ccco2)N(CC2CCCO2)C(=O)Cn2nnc3ccccc32)cc1` (stereo unspecified), for which the activation is 4.26% (inactive).

In the case of `CCOc1ccccc1C1NC(=O)NC(C)=C1C(=O)OCc1ccco1` (stereo unspecified), the activation was -5.48% (inactive).

For `O=C(Nc1ccccc1-c1ccccc1)c1ccccc1[N+](=O)[O-]`, the activation is -0.05% (inactive).

On to `CCOc1ccc(NC(=O)CSc2nc3ccccc3c(=O)n2Cc2cccs2)cc1`, for which the activation is -2.3% (inactive).

For `COc1ccc(CCNC(=O)CCn2c(=O)oc3ccccc32)cc1OC`, the activation is 5.54% (inactive).

For the compound `CN(CCc1ccccc1)C(=O)c1cccc(NC(=O)Cc2cccc(NC(=O)C3CCCN(C(=O)C4CCC4)C3)c2)c1` (stereo unspecified), the activation was -5.03% (inactive).

`Cc1cc(OC(C)C(=O)Nc2ccc(S(=O)(=O)Nc3onc(C)c3C)cc2)cc(C)c1Cl` (stereo unspecified): the activation is -0.5% (inactive).

Turning to `COCCn1c(SCC(=O)Nc2ccc(F)cc2F)nc2c(c1=O)SCC2`, the activation is 0.05% (inactive).

Turning to `O=C1CN(C(=O)COC(=O)C2CC(=O)N(Cc3ccco3)C2)c2ccccc2N1` (stereo unspecified), the activation is 13.2% (inactive).

In the case of `COc1ccc(-n2c(C)cc(C(=O)CN3C(=O)NC4(CCc5ccccc54)C3=O)c2C)cc1` (stereo unspecified), the activation is -7.44% (inactive).

For `C[n+]1cccc(C(=O)O)c1`, the activation was -3.7% (inactive).

As for `COc1ccc(C(C(=O)NCC2CCCO2)N(C(=O)Cn2nnc3ccccc32)c2ccc(NC(C)=O)cc2)cc1OC` (stereo unspecified), the activation was 6.34% (inactive).

As to `Cc1nnc(SC(C(=O)Nc2cc(Cl)cc(Cl)c2)c2ccccc2)[nH]c1=O` (stereo unspecified), the activation is -2.22% (inactive).

On to `CCC(C)N(C(=O)CSc1ncnc2c1cnn2-c1ccccc1)C1CCS(=O)(=O)C1` (stereo unspecified), for which the activation was -4.86% (inactive).

On to `COC(=O)CSc1nnc(NC(=O)CCc2ccccc2)s1`, for which the activation was 19.8% (active).

Take `O=C1c2cccc3cccc(c23)C(=O)N1c1cccc(O)c1`: the activation is -10.1% (inactive).

Consider `O=[N+]([O-])c1ccc2[nH]c3c(c2c1)CCCC3O` (stereo unspecified), for which the activation is 6.6% (inactive).

For `O=C(CSc1nnc(-c2c[nH]c3ccccc23)n1-c1ccc(F)cc1)NCc1ccco1`, the activation was 32.8% (active).

Consider `O=C1OCC2=C1C(c1ccccc1)CC(=O)N2c1cccc(F)c1` (stereo unspecified), for which the activation is 11.7% (inactive).

In the case of `Cc1ccc(Cn2c(=N)c(S(=O)(=O)c3ccc(C)cc3)cc3c(=O)n4ccccc4nc32)cc1`, the activation is 3.3% (inactive).

Regarding `COc1cc(CCC(=O)OCC(=O)Nc2cccc(S(N)(=O)=O)c2)cc(OC)c1OC`, the activation is 1.58% (inactive).

Take `CCOC(=O)[C@]12CCCC=C1N(Cc1ccc3c(c1)OCO3)C(=O)[C@H](CC(=O)N1CCN(C(=O)c3ccco3)CC1)C2`: the activation was 13.2% (inactive).

`O=C1CSc2ccc(S(=O)(=O)NCc3ccccc3)cc2N1`: the activation was 0.62% (inactive).

In the case of `Cc1cc(C)c(S(=O)(=O)c2ccccc2)c(OC(=O)c2c(F)cccc2Cl)n1`, the activation was 1.34% (inactive).

`Cc1ccc(C)c(NC(=O)NNC(=O)c2ccc3ccccc3c2O)c1`: the activation was 12.9% (inactive).

For `O=C(CCN1C(=O)c2ccccc2C1=O)NCCCn1ccnc1`, the activation was 8.67% (inactive).

Turning to `O=C(CNC(=O)C12CC3CC(CC(C3)C1)C2)OCC(=O)N1CCCCC1`, the activation is -2.08% (inactive).

With `CC(C)Cn1c(N)c(C(=O)COC(=O)CN2C(=O)C3CC=CCC3C2=O)c(=O)n(C)c1=O` (stereo unspecified), the activation is -2.93% (inactive).

For the compound `O=C(Nc1ccccc1Cl)c1ccccc1S(=O)(=O)c1ccccc1[N+](=O)[O-]`, the activation was 24.3% (active).

For `CCOc1ccc2[nH]c(=O)c(C(c3nnnn3CCOC)N3CCOCC3)cc2c1` (stereo unspecified), the activation was 33.2% (active).

As for `Cc1ccc(C(=O)CN2C(=O)NC3(CCc4ccccc43)C2=O)c(C)c1` (stereo unspecified), the activation was -0.51% (inactive).

For `COc1ccccc1N1CCN(Cc2ccc(OC)c3ccccc23)CC1`, the activation is -3.43% (inactive).

`CC(=O)NC(NC(=S)Nc1c(C)n(C)n(-c2ccccc2)c1=O)C(Cl)(Cl)Cl` (stereo unspecified): the activation was -1.16% (inactive).

For `COc1ccc(CCNC(=O)COC(=O)c2cc(=O)c3ccccc3o2)cc1`, the activation is 26.3% (active).

For the compound `CC(C)c1cccc(C(C)C)c1Nc1cn[nH]c1`, the activation was 28.5% (active).

Turning to `CN(Cc1ccccc1)C(=O)c1ccc(NC2=NC3CS(=O)(=O)CC3S2)cc1` (stereo unspecified), the activation is -4.53% (inactive).

For `Cc1ccc(S(=O)(=O)N(C)C)cc1NC(=O)C(C)OC(=O)c1ccc2ccccc2n1` (stereo unspecified), the activation is 21.1% (inactive).

In the case of `CC(C)c1nc(CNC(=O)CC2C(=O)NCCN2Cc2cccc(F)c2F)cs1` (stereo unspecified), the activation is -2.59% (inactive).

Regarding `COc1ccc(/C=C/C(=O)N2CCCC2)cc1OC`, the activation is 31.3% (active).

Regarding `CCCn1nc(NS(=O)(=O)c2ccccc2)c2cc3cc(C)ccc3nc21`, the activation was 9.07% (inactive).

In the case of `CCCOc1ccc(C2=CSC3=NCCN23)cc1Cl`, the activation was 15.8% (active).

In the case of `CC(=O)Oc1ccc(NC(=O)CCC2CCCCC2)c(C(=O)O)c1`, the activation is 4.74% (inactive).

Regarding `CC(Sc1nnc2c(n1)C1CCC2(C)C1(C)C)C(=O)Nc1ccccc1` (stereo unspecified), the activation is -0.53% (inactive).

Take `S=C(NCc1ccc(Cl)cc1)NC12CC3CC(CC(C3)C1)C2`: the activation was -13.6% (inactive).

With `Cc1cc(=O)[nH]c(N/N=C/c2ccc3c(c2)OCCO3)n1`, the activation is 31.5% (active).

For `COc1ccc(-n2c(SCC(=O)NCc3ccco3)nnc2-c2c[nH]c3ccccc23)cc1`, the activation was -1.54% (inactive).

`Cc1ccc(NC(=O)C2CC2)cc1S(=O)(=O)N1CCOCC1`: the activation is 0.09% (inactive).

Consider `COCCNc1ncnc2c1ncn2[C@H]1CN(CCN2CCOCC2)C[C@@H](CO)O1`, for which the activation is -3.76% (inactive).

Regarding `COc1ccc(NC(=O)CCn2ccnc2)c(OC)c1`, the activation is -8.61% (inactive).

Consider `Cc1c(C(=O)NNC(=O)c2ccncc2)oc2ccccc12`, for which the activation is 5.49% (inactive).

With `O=C(CN1CCSCC1)N/N=C/c1ccc(F)cc1F`, the activation is 4.64% (inactive).

With `N#CCSc1ccccc1NC(=O)CN1C(=O)NC(CCc2ccccc2)C1=O` (stereo unspecified), the activation is 1.07% (inactive).

For `Cc1sc2ncnc(N3CCC(C(=O)Nc4nc5ccc(Cl)cc5s4)CC3)c2c1C`, the activation was 7.24% (inactive).

As to `Cc1ccccc1OCC(=O)N(Cc1cccc(F)c1)C1CCS(=O)(=O)C1` (stereo unspecified), the activation was 0.66% (inactive).

As for `Cc1ccc(C2=CSC3=NS(=O)(=O)CCN23)cc1C`, the activation is 5.85% (inactive).
